Laboratory results taken from PubChem BioAssay (Tox21).
Results filed as inconclusive are left out. Values without a mark were called inactive. The source made the active and inactive calls. Calls come from the whole dose curve; as a rule, active = well fitted cell-killing curve with a large enough effect in the repeat runs; inconclusive = weak or mixed curves, or effect the other way; inactive = no such curve, though single readings can be large or run the other way. Where a SMILES comes first, the peptide text is derived from it.

Assay: qHTS assay to identify small molecule antagonists of the progesterone receptor (PR) signaling pathway - cell viability counter screen (AID 1346798); note: nearly all actives have a fitted effect of over 50% in size
Details: PR-UAS-bla HEK293T viability, CellTiter-Glo luminescence, 16 h; series mostly up to 92.4 µM
Text: National Center for Advancing Translational Sciences [NCATS]
NIH Chemical Genomics Center [NCGC]
U.S. Environmental Protection Agency [EPA]
National Institutes of Environmental Health Sciences [NIEHS]
National Toxicology Program [NTP]
U.S. Food and Drug Administration [FDA]
Progesterone receptor (PR), a nuclear hormone receptor, plays an important role in development, metabolic homeostasis and reproduction. It is activated by the steroid hormone progesterone. Endocrine disrupting chemicals (EDCs) and their interactions with steroid hormone receptors like PR causes disruption of normal endocrine function. To identify the compounds that inhibit PR signaling, a PR-UAS-bla GripTite cell line i.e. PR-UAS-bla HEK293T (Invitrogen, Carlsbad, CA, USA) containing a beta-lactamase reporter gene under the control of an UAS response element was used to screen Tox21 10K compound library. The cytotoxicity of the Tox21 compound library against the PR-bla cell line was tested in parallel by measuring the cell viability using CellTiter-Glo assay in the same wells.
Tox21 Assay Protocol Summary:
PR-UAS-bla HEK293T cells were dispensed at 3,000 cells/4 uL of assay medium containing 2% charcoal stripped FBS per well into black wall/clear-bottom 1536-well plates using a Multidrop Combi (ThermoFisher Scientific, Waltham, MA) dispenser. After the assay plates were incubated at a 37C and 5% CO2 for 4 hr, 23 nL of compounds dissolved in DMSO, positive controls or DMSO only was transferred to the assay plate by a Pintool station (Kalypsys, San Diego, CA), followed by addition of 1 uL of R5020 in assay medium using a Flying Reagent Dispenser (FRD, Aurora Discovery, San Diego, CA). The plates were incubated at 37C and 5% CO2 for 16 hr. Then 1 uL of LiveBLAzer B/G FRET substrate was added using a Flying Reagent Dispenser, the plates were incubated at room temperature for 2 hours, and fluorescence intensity was measured by an Envision plate reader (PerkinElmer, Shelton, CT). For cell viability readout that measures cytotoxicity, 4 uL/well of CellTiter-Glo reagent was added into the assay plates using a FRD. After 30 min incubation at room temperature, the luminescence intensity in the plates was measured using a ViewLux (PerkinElmer) plate reader.
% is set by controls: 0 for no effect and ±100 for the full control effect.

SMILES	outcome	activity change, negative = cytotoxicity
CCCCOC(=O)C(C)O (stereo not given)	inactive	–
COc1ccc2c(c1)c1c3n2CCN(C)C3=NCC1	inactive	–
Nc1nnnn1-c1ccccc1	inactive	–
O=C1NC(c2ccccc2)(c2ccccc2)C(=O)N1COP(=O)(O)O	inactive	–
COc1nc(N)nc2nc[nH]c12	inactive	–
C[C@@H](O)C(=O)O	inactive	–
CCC(=O)CC	inactive	–
OCC(O)CN1CCN(c2ccccc2)CC1 (stereo not given)	inactive	–
C=CC(=O)OCC1CCCO1 (stereo not given)	inactive	–
O=C(NCN1CCOCC1)c1cnccn1	inactive	–
CC1c2ccccc2CN1NC(=O)c1ccc(Cl)c(S(N)(=O)=O)c1 (stereo not given)	inactive	–
Cc1ccccc1C(N)=O	inactive	–
N#CCC(=O)NN	inactive	–
COC(=O)c1cc(Cl)cc(Cl)c1	inactive	–
N[C@@H](Cc1ccc(O)cc1)C(=O)O	–	-4.23% [at 8.39 µM]
CC1=NN(c2ccc(S(=O)(=O)O)cc2)C(=O)C1	inactive	–
CC(O)COC(C)(C)C (stereo not given)	inactive	–
CC(Oc1cc(Cl)ccc1Cl)C(=O)O (stereo not given)	inactive	–
Cc1ccc(C(C)NC(=O)[C@@H](NC(=O)OC(C)C)C(C)C)cc1 (stereo not given in full)	inactive	–
N#Cc1cscn1	inactive	–

SMILES	outcome	activity change, negative = cytotoxicity
Cc1ccc(C(=O)O)cc1[N+](=O)[O-]	inactive	–
CCCC(CC)c1ccccc1 (stereo not given)	inactive	–
CCCCOCC(C)O (stereo not given)	inactive	–
COc1cc2c(cc1OC)CN(C(=O)[C@H](C)N[C@@H](CCc1ccccc1)C(=O)O)[C@H](C(=O)O)C2	inactive	–
CC1CC(=O)CC(C)(C)C1 (stereo not given)	inactive	–
CO/N=C(/C(=O)N[C@@H]1C(=O)N2C(C(=O)[O-])=C(C[n+]3ccn4ncccc43)CS[C@H]12)c1nsc(N)n1	inactive	–
CC(C)NCC(O)c1ccc2ccccc2c1 (stereo not given)	inactive	–
COc1c2occc2c(OC)c2c(=O)cc(C)oc12	inactive	–
CCCCCCCCCCCCCCCCCC#N	inactive	–
CSc1cnccn1	inactive	–
Cc1ncc([N+](=O)[O-])n1CC(C)O (stereo not given)	inactive	–
O=C1CCCCO1	inactive	–
C/C=C(\C)C(=O)OCCc1ccccc1	inactive	–
O=C(CCCl)NCCc1ccccc1	inactive	–
CO[Si](CCCn1c(=O)n(CCC[Si](OC)(OC)OC)c(=O)n(CCC[Si](OC)(OC)OC)c1=O)(OC)OC	inactive	–
COC(=O)c1cccc(Cl)c1	inactive	–
CN(C)CCCCl	inactive	–
CN(C)CCOC(=O)C(c1ccccc1)C1(O)CCCC1 (stereo not given)	inactive	–
CC(=O)N[C@@H](CO)C(=O)N[C@@H](CC(=O)O)C(=O)N[C@@H](CCCCN)C(=O)N1CCC[C@H]1C(=O)O (Ac-SDKP-OH)	inactive	–
CN(C)CCCO[C@@H]1[C@H]2OC(C)(C)O[C@H]2O[C@@H]1C(O)CO (stereo not given in full)	inactive	–
